Records with an inconclusive call do not appear. Active and inactive are the calls of the source.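 The calls were made as follows, unless noted: active = normalized viability below 100% at a tested concentration; inactive = the rest.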
Key:
[1] = viability loss in pontine glioma line – cell-based, SU-DIPG-XVII, MIPE5.0, CellTiter-Glo, qHTS, dose response (AID 1347060; cut-off not given, nearly all actives have AC50 up to about 26 µM;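 as to AC50: cells exposed to compound for 48 hours before viability readout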); conditions: CellTiter-Glo ATP luminescence
[2] = viability loss in pontine glioma line – cell-based, SU-DIPG-XIII, MIPE4.0, CellTiter-Glo, qHTS, dose response (AID 1347061; cut-off not given, nearly all actives have AC50 up to about 37 µM;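 also: cells exposed to compound for 48 hours before readout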); conditions: CellTiter-Glo ATP luminescence
[3] = viability loss in pontine glioma line – cell-based, SU-DIPG-IV, MIPE4.0, CellTiter-Glo, qHTS, dose response (AID 1347063; cut-off not given, nearly all actives have AC50 up to about 30 µM;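 also: compound exposure lasted 48 hours before the viability readout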); conditions: CellTiter-Glo ATP luminescence
[4] = viability loss in pontine glioma line – cell-based, SU-DIPG-XXV, MIPE5.0, CellTiter-Glo, qHTS, dose response (AID 1347065; cut-off not given, nearly all actives have AC50 up to about 26 µM;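 also: cells exposed to compound for 48 hours before ATP readout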); conditions: CellTiter-Glo ATP luminescence
[5] = growth inhibition of DIPG cells – cell-based, MIPE4.0 library, CellTiter-Glo luminescence, qHTS (AID 1347066; cut-off not given, nearly all actives have AC50 up to about 30 µM;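 also: cells exposed to compound for 48 hours before readout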); conditions: SU-DIPG-VI viability, CellTiter-Glo ATP luminescence
[6] = JHH-DIPG-1 glioma cell viability, MIPE5.0 library, CellTiter-Glo luminescence, qHTS (AID 1347067; cut-off not given, nearly all actives have AC50 up to about 26 µM;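 also: cells exposed to compound for 48 hours before readout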); conditions: JHH-DIPG-1 glioma viability, CellTiter-Glo ATP luminescence
[7] = viability loss with induced miR-34 in A549 – imaging, A549 dox-inducible miR-34, nuclei and caspase counts, primary screen (AID 1347080;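 active = compounds whose cell count with miR-34 switched on is under 0.7 times the count with it off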); conditions: A549 miR-34 inducible, Hoechst nuclei count, 48 h
[8] = MELAS cybrid and Rieske KO viability enhancers – cell-based, MELAS cybrids, Rieske KO mouse fibroblasts, CellTiter-Glo, primary screen (AID 1508586;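 active = mean z-score across replicates of 1.96 or higher in either the MELAS or the Rieske mutant cell line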;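 also: z relative to plate mean and SD of compound and empty wells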); conditions: low glucose
[9] = P. berghei load reduction in hepatocytes – cell-based, HepG2, luciferase luminescence, HepG2 viability, primary screen (AID 624349; in the data active = parasite load remaining mostly below about 12%, no sharp cut-off; inactive = mostly above about 10%;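 also: 100% = mean of DMSO negative control wells on the same plate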); conditions: P. berghei liver stage in HepG2, luciferase luminescence, concentration not given here; parasite load remaining: stronger effect = lower value; viability: measured here: HepG2 viability without parasites
[10] = viability loss in pontine glioma line – cell-based, SU-DIPG-XIII, MIPE5.0, CellTiter-Glo, qHTS, dose response (AID 1347064; cut-off not given, nearly all actives have AC50 up to about 23 µM;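 also: cells exposed to compound for 48 hours before the viability read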); conditions: CellTiter-Glo ATP luminescence
[11] = compounds altering HSF1 focus formation in cells – imaging, Selleck Cancer Library (AID 1347162; in the data active = plate-normalised HSF1 focus index below about 0.46); conditions: human cells, HSF1 nuclear foci imaging, at 10 µM; SSMD: measured here: HSF1 foci SSMD mean; cell count: measured here: cell number; plate-normalised HSF1 focus index: stronger effect = lower value
[12] = growth inhibition of DIPG cells – cell-based, MIPE5.0 library, qHTS (AID 1347068; cut-off not given, nearly all actives have IC50 up to about 30 µM;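 also: cells exposed to compound for 48 hours before viability readout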); conditions: SU-DIPG-XXV viability
[13] = drug combination growth inhibition, ovarian cancer – cell-based, oncology-focused library, rucaparib conditional, profiling panel (AID 1508598); conditions: patient-derived ovarian cancer cells, CellTiter-Glo viability, 144 h, stronger effect = lower value
[14] = stronger effect = lower value, cell number ratio, induced over uninduced
[15] = measured here: relative caspase fold change +Dox/-Dox
[16] = measured here: total cells with miR-34 induction, stronger effect = lower value
[17] = measured here: total cells without miR-34 induction
[18] = MELAS cybrid survival, CellTiter-Glo 48 h, stronger effect = higher value
[19] = Rieske KO mouse fibroblast survival, CellTiter-Glo 72 h

SMILES: Cn1c(Nc2ccc(C(F)(F)F)cc2)nc2cc(Oc3ccnc(-c4ncc(C(F)(F)F)[nH]4)c3)ccc21
- AC50 [1]: 5.25 µM (active)
- AC50 [2]: 16.6 µM (active)
- AC50 [3]: 0.132 µM (active)
- AC50 [4]: 0.372 µM (active)
- AC50 [5]: 3.32 µM (active)
- AC50 [6]: 2.63 µM (active)
- fold change [7, 14]: 0.96 (inactive)
- fold change [7, 15]: 0.95
- cell count [7, 16]: 2230
- cell count [7, 17]: 2330
- z-score [8, 18]: 0.723 (inactive)
- z-score [8, 19]: 0.357

SMILES: CC(=O)OC1C(C)OC(Oc2c(-c3ccc(O)cc3)oc3cc(O)cc(O)c3c2=O)C(O)C1OC(C)=O (centres undefined)
- parasite load remaining [9]: 29.8% (inactive)
- viability [9]: 85%
- outcome [1]: inactive
- outcome [2]: inactive
- AC50 [3]: 20.9 µM (active)

SMILES: Clc1ccc(C2(c3ccc(-c4cn[nH]c4)cc3)CCNCC2)cc1
- AC50 [1]: 18.6 µM (active)
- outcome [2]: inactive
- AC50 [10]: 14.8 µM (active)
- AC50 [4]: 10.5 µM (active)
- outcome [5]: inactive
- fold change [7, 14]: 0.914 (inactive)
- fold change [7, 15]: 1.06
- cell count [7, 16]: 2520
- cell count [7, 17]: 2760
- z-score [8, 18]: 5.75 (active)
- z-score [8, 19]: -3.02

SMILES: C/C=C/C[C@@H](C)C(=O)[C@H]1C(=O)N[C@@H](C(C)C)C(=O)N(C)CC(=O)N(C)[C@@H](CC(C)C)C(=O)N[C@@H](C(C)C)C(=O)N(C)[C@@H](CC(C)C)C(=O)N[C@@H](C)C(=O)N[C@H](C)C(=O)N(C)[C@@H](CC(C)C)C(=O)N(C)[C@@H](CC(C)C)C(=O)N(C)[C@@H](C(C)C)C(=O)N1C
- AC50 [1]: 8.11 µM (active)
- AC50 [2]: 18.7 µM (active)
- AC50 [4]: 5.74 µM (active)

SMILES: CO[C@H]1C[C@@H]2CC[C@@H](C)[C@@](O)(O2)C(=O)C(=O)N2CCCC[C@H]2C(=O)O[C@H]([C@H](C)C[C@@H]2CC[C@@H](OC(=O)C(C)(CO)CO)[C@H](OC)C2)CC(=O)[C@H](C)/C=C(\C)[C@@H](O)[C@@H](OC)C(=O)[C@H](C)C[C@H](C)/C=C/C=C/C=C/1C
- AC50 [1]: 14.4 µM (active)
- outcome [2]: inactive
- AC50 [4]: 12.9 µM (active)
- AC50 [5]: 9.35 µM (active)
- AC50 [6]: 14.4 µM (active)
- SSMD [11]: 0.578
- cell count [11]: 6900
- plate-normalised HSF1 focus index [11]: 1.05 (inactive)

SMILES: COc1cc(Nc2ncc(F)c(Nc3ccc4c(n3)N(COP(=O)(O)O)C(=O)C(C)(C)O4)n2)cc(OC)c1OC
- AC50 [1]: 1.05 µM (active)
- AC50 [2]: 1.87 µM (active)
- AC50 [3]: 3.32 µM (active)
- AC50 [10]: 3.72 µM (active)
- AC50 [4]: 3.72 µM (active)
- IC50 [12]: 4.68 µM (active)
- fold change [7, 14]: 0.857 (inactive)
- fold change [7, 15]: 0.912
- cell count [7, 16]: 1024
- cell count [7, 17]: 1190
- SSMD [11]: -2.78
- cell count [11]: 7320
- plate-normalised HSF1 focus index [11]: 0.825 (inactive)
- z-score [8, 18]: -0.637 (inactive)
- z-score [8, 19]: -0.181

SMILES: CO[C@@H](C(=O)N1Cc2[nH]nc(NC(=O)c3ccc(N4CCN(C)CC4)cc3)c2C1)c1ccccc1
- AC50 [1]: 0.525 µM (active)
- AC50 [2]: 1.87 µM (active)
- AC50 [10]: 1.05 µM (active)
- AC50 [4]: 0.372 µM (active)
- outcome [5]: inactive
- SSMD [11]: 1.91
- cell count [11]: 6850
- plate-normalised HSF1 focus index [11]: 1.1 (inactive)
- viability ([13]; at 0.000305 µM, OCI-C5x cells, with rucaparib 10 µM, 100% = cells with rucaparib alone): 122% (inactive)
- viability ([13]; at 0.000305 µM, OCI-C5x cells, without rucaparib): 95% (active)
- viability ([13]; at 0.000305 µM, OCI-P5x cells, with rucaparib 20 µM, 100% = cells with rucaparib alone): 88.8% (active)
- viability ([13]; at 0.000305 µM, OCI-P5x cells, without rucaparib): 84.6% (active)
- viability ([13]; at 0.00122 µM, OCI-C5x cells, with rucaparib 10 µM, 100% = cells with rucaparib alone): 113% (inactive)
- viability ([13]; at 0.00122 µM, OCI-C5x cells, without rucaparib): 106% (inactive)
- viability ([13]; at 0.00122 µM, OCI-P5x cells, with rucaparib 20 µM, 100% = cells with rucaparib alone): 89.5% (active)
- viability ([13]; at 0.00122 µM, OCI-P5x cells, without rucaparib): 84.3% (active)
- viability ([13]; at 0.00488 µM, OCI-C5x cells, with rucaparib 10 µM, 100% = cells with rucaparib alone): 96% (active)
- viability ([13]; at 0.00488 µM, OCI-C5x cells, without rucaparib): 104% (inactive)
- viability ([13]; at 0.00488 µM, OCI-P5x cells, with rucaparib 20 µM, 100% = cells with rucaparib alone): 91.4% (active)
- viability ([13]; at 0.00488 µM, OCI-P5x cells, without rucaparib): 88.2% (active)
- viability ([13]; at 0.0195 µM, OCI-C5x cells, with rucaparib 10 µM, 100% = cells with rucaparib alone): 96.4% (active)
- viability ([13]; at 0.0195 µM, OCI-C5x cells, without rucaparib): 81% (active)
- viability ([13]; at 0.0195 µM, OCI-P5x cells, with rucaparib 20 µM, 100% = cells with rucaparib alone): 95.5% (active)
- viability ([13]; at 0.0195 µM, OCI-P5x cells, without rucaparib): 93.2% (active)
- viability ([13]; at 0.0781 µM, OCI-C5x cells, with rucaparib 10 µM, 100% = cells with rucaparib alone): 57.5% (active)
- viability ([13]; at 0.0781 µM, OCI-C5x cells, without rucaparib): 79.9% (active)
- viability ([13]; at 0.0781 µM, OCI-P5x cells, with rucaparib 20 µM, 100% = cells with rucaparib alone): 91.5% (active)
- viability ([13]; at 0.0781 µM, OCI-P5x cells, without rucaparib): 73.7% (active)
- viability ([13]; at 0.313 µM, OCI-C5x cells, with rucaparib 10 µM, 100% = cells with rucaparib alone): 66.2% (active)
- viability ([13]; at 0.313 µM, OCI-C5x cells, without rucaparib): 89.6% (active)
- viability ([13]; at 0.313 µM, OCI-P5x cells, with rucaparib 20 µM, 100% = cells with rucaparib alone): 75.2% (active)
- viability ([13]; at 0.313 µM, OCI-P5x cells, without rucaparib): 64.1% (active)
- viability ([13]; at 1.25 µM, OCI-C5x cells, with rucaparib 10 µM, 100% = cells with rucaparib alone): 84.8% (active)
- viability ([13]; at 1.25 µM, OCI-C5x cells, without rucaparib): 112% (inactive)
- viability ([13]; at 1.25 µM, OCI-P5x cells, with rucaparib 20 µM, 100% = cells with rucaparib alone): 72.6% (active)
- viability ([13]; at 1.25 µM, OCI-P5x cells, without rucaparib): 60% (active)
- viability ([13]; at 5 µM, OCI-C5x cells, with rucaparib 10 µM, 100% = cells with rucaparib alone): 71.1% (active)
- viability ([13]; at 5 µM, OCI-C5x cells, without rucaparib): 88.4% (active)
- viability ([13]; at 5 µM, OCI-P5x cells, with rucaparib 20 µM, 100% = cells with rucaparib alone): 19.1% (active)
- viability ([13]; at 5 µM, OCI-P5x cells, without rucaparib): 17% (active)

— PubChem BioAssay
